Over roughly 140,000 sequences, “enrichment ratio after two sorts for PhoP signalling” has its median near 0; the highest 2% begin near 11. This is one part of a sample in which the highest values are shown more often than they occur.
B1: PhoQ; a variant is named by its letters at X, in order, P23837 (parent)
chain: MKKLLRLFFPLSLRVRFLLATAAVVLVLSLAYGMVALIGYSVSFDKTTFRLLRGESNLFYTLAKWENNKLHVELPENIDKQSPTMTLIYDENGQLLWAQRDVPWLMKMIQPDWLKSNGFHEIEADVNDTSLLLSGDHSIQQQLQEVREDDDDAEMTHSVAVNVYPATSRMPKLTIVVVDTIPVELKSSYMVWSWFIYVLSANLLLVIPLLWVAAWWSLRPIEALAKEVRELEEHNRELLNPATTRELTSLVRNLNRLLKSERERYDKYRTTLTDLTHSLKTPLXXLQXXLRSLRSEKMSVSDAEPVMLEQISRISQQIGYYLHRASMRGGTLLSRELHPVAPLLDNLTSALNKVYQRKGVNISLDISPEISFVGEQNDFVEVMGNVLDNACKYCLEFVEISARQTDEHLYIVVEDDGPGIPLSKREVIFDRGQRVDTLRPGQGVGLAVAREITEQYEGKIVAGESMLGGARMEVIFGRQHSAPKDE

Variants of: B1
Experiment: enrichment ratio after two sorts for PhoP signalling (ratio (wild type AVST 3.29)); higher = more functional
Settings: with PhoP (E. coli)
VSTM showed an enrichment ratio of 14.3.
In the case of VFTM, the enrichment ratio is reported as at most 0.25.
VSWM was tested, and the enrichment ratio was 2.15.
Variant VCTM has an enrichment ratio of 23.
For NSTM, the enrichment ratio was at most 0.25.
For KCTM, the enrichment ratio was at most 0.25.
For EPCV, the enrichment ratio was at most 0.25.
Variant PQFI has an enrichment ratio of at most 0.25.
IWAV gave an enrichment ratio of at most 0.25.
PCTF gave an enrichment ratio of at most 0.25.
Work on RWFD yielded an enrichment ratio of at most 0.25.
In the case of ASLQ, the enrichment ratio is reported as 11.8.
ALLQ showed an enrichment ratio of 14.7.
ACLR was tested, and the enrichment ratio was 8.18.
Variant AILQ has an enrichment ratio of 13.6.
ASTA showed an enrichment ratio of 9.73.
KCLQ showed an enrichment ratio of at most 0.25.
Work on ACLQ yielded an enrichment ratio of 11.6.
ASLR was tested, and the enrichment ratio was 3.29.
LQLQ was tested, and the enrichment ratio was at most 0.25.
For ADLQ, the enrichment ratio was 3.02.
With VHLQ the enrichment ratio was at most 0.25.
PLLQ gave an enrichment ratio of at most 0.25.
FDLT gave an enrichment ratio of at most 0.25.
With DGHY the enrichment ratio was at most 0.25.
FIKM showed an enrichment ratio of at most 0.25.
Variant HWCE has an enrichment ratio of at most 0.25.
SDKP showed an enrichment ratio of at most 0.25.
Variant YSIR has an enrichment ratio of at most 0.25.
WSFS was tested, and the enrichment ratio was at most 0.25.
For KRRI, the enrichment ratio was at most 0.25.
With SLHA the enrichment ratio was at most 0.25.
Variant IGLE has an enrichment ratio of at most 0.25.
With TPMA the enrichment ratio was at most 0.25.
KSGA was tested, and the enrichment ratio was at most 0.25.
With ELRR the enrichment ratio was at most 0.25.
FQKN was tested, and the enrichment ratio was at most 0.25.
CNES showed an enrichment ratio of at most 0.25.
IDKS showed an enrichment ratio of at most 0.25.
With TVPS the enrichment ratio was at most 0.25.
AGLQ was tested, and the enrichment ratio was 13.5.
MGLQ showed an enrichment ratio of 16.
TGLQ gave an enrichment ratio of 9.97.
In the case of HKLQ, the enrichment ratio is reported as at most 0.25.
For TKLQ, the enrichment ratio was 6.41.
Work on AKLQ yielded an enrichment ratio of 41.4.
Work on AQLQ yielded an enrichment ratio of 5.87.
Work on GGLQ yielded an enrichment ratio of 3.13.
With MFLQ the enrichment ratio was at most 0.25.
ATLQ was tested, and the enrichment ratio was 11.5.
AYLQ showed an enrichment ratio of 0.526.
For MGLR, the enrichment ratio was at most 0.25.
NIMF gave an enrichment ratio of at most 0.25.
With YKKL the enrichment ratio was at most 0.25.
With ESDI the enrichment ratio was at most 0.25.
PSMS showed an enrichment ratio of at most 0.25.
WGKP was tested, and the enrichment ratio was at most 0.25.
With QAMN the enrichment ratio was at most 0.25.
Variant KCTY has an enrichment ratio of at most 0.25.
TCTY showed an enrichment ratio of 14.7.
In the case of VCTY, the enrichment ratio is reported as at most 0.25.
HVTY showed an enrichment ratio of at most 0.25.
For LSTY, the enrichment ratio was at most 0.25.
SCTY showed an enrichment ratio of 15.6.
In the case of DNQA, the enrichment ratio is reported as at most 0.25.
With WMWR the enrichment ratio was at most 0.25.
GEYP showed an enrichment ratio of at most 0.25.
DMMD showed an enrichment ratio of at most 0.25.
ACGA was tested, and the enrichment ratio was at most 0.25.
ACVA was tested, and the enrichment ratio was 3.46.
Work on ACMF yielded an enrichment ratio of 14.4.
ACGF was tested, and the enrichment ratio was 6.85.
Variant ACMG has an enrichment ratio of 14.3.
Work on ACMA yielded an enrichment ratio of 34.1.
ACWF gave an enrichment ratio of at most 0.25.
For ACMW, the enrichment ratio was at most 0.25.
In the case of ACMR, the enrichment ratio is reported as 1.61.
ACMK gave an enrichment ratio of 17.8.
In the case of ACVG, the enrichment ratio is reported as 4.01.
In the case of ACMT, the enrichment ratio is reported as 10.1.
PYWL was tested, and the enrichment ratio was at most 0.25.
Variant DKNN has an enrichment ratio of at most 0.25.
FTRE showed an enrichment ratio of at most 0.25.
In the case of QRLI, the enrichment ratio is reported as at most 0.25.
For FFKH, the enrichment ratio was at most 0.25.
NCDG showed an enrichment ratio of at most 0.25.
Variant QIFY has an enrichment ratio of at most 0.25.
Variant VWPM has an enrichment ratio of at most 0.25.
ACMV was tested, and the enrichment ratio was 7.12.
With ACMQ the enrichment ratio was 31.7.
Variant ACVC has an enrichment ratio of 1.02.
Variant ACMI has an enrichment ratio of 21.
With ACWQ the enrichment ratio was at most 0.25.
For ACGG, the enrichment ratio was 4.87.
Work on ACMS yielded an enrichment ratio of 8.75.
Variant ACIG has an enrichment ratio of 12.3.
WGDV was tested, and the enrichment ratio was at most 0.25.
For VHHQ, the enrichment ratio was at most 0.25.
Variant TTPE has an enrichment ratio of at most 0.25.
With MDFT the enrichment ratio was at most 0.25.
RPHC gave an enrichment ratio of at most 0.25.
NELR gave an enrichment ratio of at most 0.25.
MQVH was tested, and the enrichment ratio was 2.29.
For TPTT, the enrichment ratio was at most 0.25.
Work on SNQI yielded an enrichment ratio of 12.5.
Variant SLQI has an enrichment ratio of 5.02.
With DNQI the enrichment ratio was 22.9.
Work on SNYI yielded an enrichment ratio of 0.257.
DMQI gave an enrichment ratio of at most 0.25.
SQQI was tested, and the enrichment ratio was 2.33.
SPAY showed an enrichment ratio of at most 0.25.
NQCE gave an enrichment ratio of at most 0.25.
SNAY was tested, and the enrichment ratio was 14.8.
SNCE was tested, and the enrichment ratio was at most 0.25.
With SQCE the enrichment ratio was 24.1.
In the case of DNQN, the enrichment ratio is reported as at most 0.25.
For REHF, the enrichment ratio was at most 0.25.
In the case of APRY, the enrichment ratio is reported as at most 0.25.
In the case of WCFP, the enrichment ratio is reported as at most 0.25.
Variant VRKW has an enrichment ratio of at most 0.25.
With HDVL the enrichment ratio was at most 0.25.
For SLKT, the enrichment ratio was at most 0.25.
PVHR gave an enrichment ratio of at most 0.25.
GYTV gave an enrichment ratio of at most 0.25.
YWVH was tested, and the enrichment ratio was at most 0.25.
Work on HHYP yielded an enrichment ratio of at most 0.25.
SNCA gave an enrichment ratio of 16.8.
SQSA was tested, and the enrichment ratio was 3.01.
For SQCK, the enrichment ratio was 9.83.
SQTH was tested, and the enrichment ratio was 3.03.
With SRSA the enrichment ratio was at most 0.25.
Variant SQCA has an enrichment ratio of 8.55.
In the case of SNHF, the enrichment ratio is reported as at most 0.25.
For SNDH, the enrichment ratio was at most 0.25.
Work on SNCI yielded an enrichment ratio of 21.8.
SQCI was tested, and the enrichment ratio was 15.6.
Work on SNHI yielded an enrichment ratio of at most 0.25.
With SNSA the enrichment ratio was 13.1.
For DNPA, the enrichment ratio was at most 0.25.
ILGQ showed an enrichment ratio of at most 0.25.
SFVQ was tested, and the enrichment ratio was at most 0.25.
Variant YVYP has an enrichment ratio of at most 0.25.
In the case of FFCP, the enrichment ratio is reported as at most 0.25.
Work on LDYA yielded an enrichment ratio of at most 0.25.
Variant SICI has an enrichment ratio of 21.
For SITW, the enrichment ratio was 4.
SSTM gave an enrichment ratio of 21.4.
SILH showed an enrichment ratio of 3.1.
Work on SSGM yielded an enrichment ratio of 13.4.
SSWM showed an enrichment ratio of 6.76.
For SQTM, the enrichment ratio was 6.18.
SSPM showed an enrichment ratio of 0.954.
Variant KYCV has an enrichment ratio of at most 0.25.
SICE showed an enrichment ratio of 1.33.
For SSGD, the enrichment ratio was at most 0.25.
With SICV the enrichment ratio was 16.6.
DMMP showed an enrichment ratio of at most 0.25.
Variant NRRM has an enrichment ratio of at most 0.25.
YLRW showed an enrichment ratio of at most 0.25.
TKFH was tested, and the enrichment ratio was at most 0.25.
LSNL was tested, and the enrichment ratio was at most 0.25.
In the case of EACR, the enrichment ratio is reported as at most 0.25.
For HEFW, the enrichment ratio was at most 0.25.
LKYV showed an enrichment ratio of at most 0.25.
Variant SIAM has an enrichment ratio of 20.8.
For KYCS, the enrichment ratio was at most 0.25.
With SICS the enrichment ratio was 16.9.
TSVM was tested, and the enrichment ratio was 3.12.
In the case of WLTM, the enrichment ratio is reported as at most 0.25.
Variant KSVM has an enrichment ratio of at most 0.25.
Work on SIMD yielded an enrichment ratio of 4.7.
SSVM was tested, and the enrichment ratio was 17.6.
KYAM was tested, and the enrichment ratio was at most 0.25.
For SICA, the enrichment ratio was 8.12.
Variant SLTM has an enrichment ratio of 12.5.
Variant PLTM has an enrichment ratio of at most 0.25.
DEHQ was tested, and the enrichment ratio was at most 0.25.
With SHVQ the enrichment ratio was at most 0.25.
Variant KNSF has an enrichment ratio of at most 0.25.
For EDWM, the enrichment ratio was at most 0.25.
Work on PVLM yielded an enrichment ratio of at most 0.25.
With VLTM the enrichment ratio was at most 0.25.
TLTM gave an enrichment ratio of 19.
SIWM gave an enrichment ratio of at most 0.25.
Variant FIGM has an enrichment ratio of at most 0.25.
Work on LLTM yielded an enrichment ratio of at most 0.25.
For SIGM, the enrichment ratio was 9.86.
Work on KYCG yielded an enrichment ratio of at most 0.25.
Variant SICK has an enrichment ratio of 14.6.
With FICM the enrichment ratio was 12.9.
Work on FICK yielded an enrichment ratio of at most 0.25.
With SICG the enrichment ratio was 22.
WICG showed an enrichment ratio of at most 0.25.
NHYV gave an enrichment ratio of at most 0.25.
EHWN gave an enrichment ratio of at most 0.25.
